# FUS yeast rescue = qHTS for Suppressors of FUS Proteinopathy: Primary screen using FUS-linked yeast assay | S. cerevisiae FUS-expressing, growth rescue, OD600, 24 h | hit rate 0.24% among 390,000 | AID 1347120, 2019 | Potency, µM (titrated, usually from 76.6 µM), hits mostly activators; also: nearly all actives have a fitted effect of over 55% in size
#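 Yeast FUS proteinopathy model; galactose-induced FUS (2%), starting OD 0.005. Cpds in dilution series, 24hr, 30C, 99% humidity. Abs 600 nm growth. Pos ctrl CP55940 (top 92uM final); neg ctrl DMSO.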
# Abeta rescue = qHTS for compounds that reverse cellular toxicity of Amyloid beta (A-beta) peptide in yeast: Primary Screen; yeast expressing A-beta42, growth rescue, OD600, 48 h; response scale: 0% DMSO, 100% iron-clioquinol control; Potency, µM (doses to about 46.1 µM), usual class: activators; hit rate 0.063% among 410,000; also: nearly all actives have a fitted effect of over 55% in size
#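 Yeast A-beta toxicity model in growth medium with pinned compounds, 48 h at 30 C; growth read as absorbance at 600 nm. Normalized to FeCl3/clioquinol equimolar mix (positive) and DMSO (negative).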
# Mito fusion yeast = qHTS Assay for Small Molecule Inhibitors of Mitochondrial Division or Activators of Mitochondrial Fusion; Potency, µM (titrated, usually from 46.1 µM), usual class: activators; AID 485298, 2010; hit rate 0.23% among 320,000; S. cerevisiae fusion-defective mutant growth rescue, CellTiterGlo 48 h; also: nearly all actives have a fitted effect of over 45% in size
#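 Compounds are tested for their ability to restore growth of mitochondrial fusion-defective yeast strains at non-permissive 37C in YPEG medium over 48 hours. Viability is quantified by luciferase luminescence.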
# TDP-43 yeast inh = qHTS of TDP-43 Inhibitors | TDP-43 expressing yeast growth rescue, BacTiter-Glo, 24 h | Potency, µM (top dose mostly 46.1 µM), actives largely listed as activators | hit rate 1.8% among 410,000 | AID 652104, 2013; also: nearly all actives have a fitted effect of over 50% in size
#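 Galactose-induced TDP-43 yeast, OD600=0.02, compound pinned; 24 hr, 30 deg C; BacTiter-Glo luminescence for growth. Inhibitors of TDP-43 toxicity read as activators.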
# aSyn rescue = qHTS of alpha-syn Inhibitors; hit rate 0.14% among 370,000; AID 652106, 2013; Yeast expressing alpha-synuclein, growth rescue, BacTiter-Glo, 24 h; Potency, µM (highest dose often 46.1 µM), usual class: activators; also: nearly all actives have a fitted effect of over 65% in size
#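 Readout is rescue of growth in alpha-synuclein-expressing yeast, so inhibitors of toxicity appear as activators. Growth after 24 hr at 30 deg C in galactose medium is quantified by luminescence.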
# Numbers stand for hits; 0 = inactive; ? = inconclusive; - = no result given; [ ] = another dose, or the depositor's remark. The list is not random: actives were taken first. Their share in the collection is about 2.2%. Calls follow the shape of the dose curve; as a rule, active = well fitted curve in the direction sought with a large enough effect; inconclusive = small, poorly fitted or top-dose-only effect, or another doubt; inactive = no such curve, though single readings can be large; an effect the other way counts as inactive or inconclusive.
SMILES,FUS yeast rescue,Abeta rescue,Mito fusion yeast,TDP-43 yeast inh,aSyn rescue
O=C(Nc1nnc(C2CC2)o1)c1ccc(S(=O)(=O)N2CCCc3ccccc32)cc1,0,?,0,18µM,?
Cc1c(Cl)cccc1NC(=O)CN1C(=O)CCn2nc(-c3cccn3C)cc21,?,0,-,0,-
CCOC(=O)C1CCCN(C(=O)Cn2c(=O)cc(C)c3c(C)nn(C)c32)C1 (stereo not drawn),0,0,-,0,-
C[C@H]1COC(=O)[C@H](NC(=O)OCC2c3ccccc3-c3ccccc32)C/C=C\C[C@H](CC(=O)N(CCO)Cc2ccccc2)C(=O)N1,?,0,-,0,0
COc1cccc(NC(=O)CC(C)S(=O)(=O)c2ccc3c(c2)NC(=O)CO3)c1 (stereo not drawn),0,0,-,0,-
COc1ccc(CN(C)C(C#Cc2ccccc2)Cc2ccccc2)c(OC)c1 (stereo not drawn),0,-,-,-,-
C#CCNCCS(=O)(=O)N(Cc1ccc(Br)cc1)[C@@H](CC(C)C)C(=O)O,0,0,-,0,0
CCOc1cccc(C(=O)NC(=S)Nc2cccc(C)c2)c1,0,?,0,35.5µM,0
C(=N/Nc1nc(-c2ccccc2)cc(-c2ccccc2)n1)/c1cccnc1,-,0,?,14µM,0
N/C(=N\OC(=O)c1cccc(F)c1)c1ccccn1,0,0,0,3.2µM,0
CCOC(=O)[C@@]12CN(C(=O)OC(C)(C)C)CC=C1N(Cc1ccc(OC)cc1)C(=O)[C@H]2CC(=O)NCCCOC,0,-,-,-,-
CCN(CC)c1c([N+](=O)[O-])c(=O)n(C)c2ccccc12,0,0,0,0,0
NNc1ncnc2scc(-c3ccc(Cl)cc3)c12,0,0,0,15.8µM,0
O=C(CNC(=O)c1ccccc1)NCC(=O)OCC(=O)c1ccc2ccccc2c1,-,-,-,-,0
S=C(Nc1ccc(Cl)c(Cl)c1)N1CCCC1,0,0,0,3.16µM,0
CCS(=O)(=O)c1oc(-c2ccc(F)cc2)nc1S(=O)(=O)c1ccc(Br)cc1,0,0,-,28.2µM,-
CCOc1ccc(NC(=O)COC(=O)c2ccccc2OCc2ccccc2Br)cc1,-,-,-,-,0
Cc1nc2cc(NS(=O)(=O)c3c(C)c(C)cc(C)c3C)ccc2s1,?,0,35µM,?,?
Cc1nc2c(O)c3c(c(O)c2nc1C)C1C=CC3CC1,-,0,-,13µM,0
COC(=O)c1c(NC(=O)CN2C(=O)C(=O)N(C(C)C)C2=O)sc(C)c1C,0,0,0,0,0
O=C(O)c1cncc(SCc2ccccc2)n1,0,0,-,0,0
CCC(C)(C)c1ccc(Oc2cccc(C(=O)O)c2)cc1,0,0,0,0,0.89µM
O=C(NNc1ccccc1)c1ccc(Cl)c(Cl)c1,-,0,-,13µM,?
COc1ccc([C@H]2OC(=O)C[C@H]2C(=O)N2CCN(c3ccccc3C(F)(F)F)CC2)cc1OC,0,-,-,-,-
Cc1ccc(C2=NN(C(=O)CSc3nc4ncc(Cl)cc4[nH]3)C(c3ccco3)C2)cc1 (stereo not drawn),0,0,0,0,0
SMILES,FUS yeast rescue,Abeta rescue,Mito fusion yeast,TDP-43 yeast inh,aSyn rescue
C=C1CC2(OC1=O)c1ccccc1CCc1ccccc12,-,0,-,1.8µM,0
COc1cccc(CNC(=O)c2c(C)nn(-c3cccc(C)c3)c2-n2cccc2)c1,0,0,-,35µM,-
Cc1nc2nc(SCC(=O)NCCc3ccccc3)nn2c(C)c1Cc1c(F)cccc1Cl,?,0,-,22µM,-
CCNC(=S)N(Cc1ccc(OC)cc1)C1CC(=O)N(c2ccc(OCC)cc2)C1=O (stereo not drawn),0,0[9.22 µM],0,0,0
COc1cccc(CNC(=O)c2cc(-c3cccc(OC)c3)n[nH]2)c1,0,0,-,20µM,-
O=C(CCc1ccccc1)N[C@H]1[C@H](OC(=O)c2ccco2)CCC[C@]12C(=O)N(Cc1ccccc1)c1ccccc12,0,-,-,-,-
O=C(Nc1nc2ccc(S(=O)(=O)N3CCCCC3)cc2s1)c1ccncc1,35µM,0,0,0,0
Fc1ccc(Nc2ncnc3sc4c(c23)CCC4)cc1,0,0,0,17.8µM,31.6µM
CCN(CC)CCOC(=O)c1ccc(N/C=C(/C#N)c2nc(-c3cc4ccccc4oc3=O)cs2)cc1,?,0,8.91µM,0,0
Cc1cc(C)c(NC(=O)c2cc3c(=O)n4ccccc4nc3n2C)c(C)c1,0,0,-,35.5µM,-
CCOc1ccc(OCCCC(=O)NCCc2ccc(OC)cc2)cc1,0,0,0,0,0
COc1ccc(CCNC(=O)c2ccc(CS(=O)(=O)c3ccc(Cl)cc3)o2)cc1OC,0,0,0,0,0
CC(=O)Nc1cc(C(=O)NCc2ccc(C)cc2)ccc1Sc1ccc(C)cc1,?,0,-,20µM,-
Cc1cc(Nc2ccc(Cl)cc2)n(-c2ccccc2)n1,0,0,0,10µM,0
CC1(C(=O)NC2CCCC2)CCN1C(=O)Cc1ccc(-c2ccccc2)cc1 (stereo not drawn),0,0,-,?,?
Cc1cc(Nc2cccc(Cl)c2)nc2ccc(NC(=O)Cc3ccc(Cl)cc3)cc12,?,0,-,?,-
COC(=O)C[C@H]1C[C@@H]2c3cc(NS(=O)(=O)c4ccc(OC)cc4)ccc3O[C@@H]2[C@H](CO)O1,0,0,-,0,0
COc1ccc(C(=O)Nc2ccc(S(=O)(=O)Nc3nccnc3OC)cc2)cc1,0,0,0,0.316µM,0
Cc1ccc(-c2onc(C)c2C)cc1S(=O)(=O)NCc1ccco1,0,0,-,?,-
N#CC(C(=O)c1ccccc1Cl)=C1SCCCS1,0,0,0,35µM,0
COc1ccc2[nH]c3c(c2c1)CCN[C@]31C(=O)N(Cc2ccccc2)c2ccccc21,0,-,-,-,-
COc1ccc(C2=NN(C(=O)c3cccs3)C(c3ccccc3O)C2)cc1 (stereo not drawn),0,0,0,0,0
Fc1cccc(C[n+]2csc3ccccc32)c1,-,0,0,3.5µM,0
C=CC[C@H]1c2ccccc2[C@H]2N3N=Cc4ccccc4[C@H]3[C@H](CCCC)C(=O)N2N1C(=O)c1ccccc1,0,-,-,-,-
CC[C@@H](CCCCCCCn1ccc2ccccc21)CCC(=O)N(c1ccccc1)c1ccccc1,0,-,-,-,-
CCn1c(SCC(=O)Nc2oc(C)c3c(C)n[nH]c(=O)c23)nc2sc(C)c(C)c2c1=O,0,0,0,0,0
Cc1ccc(NC(=O)c2cccc3c2-c2ccccc2C3=O)c(C)c1,0,-,-,-,-
O=C(COc1ccc2c(c1)CCC2)NCc1ccccc1,-,0,0,11µM,0
O=C(O)c1ccc(/C=N/Nc2ccc(C(F)(F)F)cn2)cc1,0,0,0,8.91µM,0
O=C(CSc1ccc(-c2ccccn2)nn1)Nc1ccc(F)c(F)c1,0,0,0,13µM,0
